Assay outcomes (PubChem)
A selection: hits, their analogues and other compounds. The true share with any hit is near 3.7%.
RGS4 inh: human RGS4 inhibition; P49798; Transcreener GDP fluorescence polarization, RGS4-accelerated GTP hydrolysis; Potency, µM (highest dose often 114 µM), for inactives: at the highest dose activity change, negative = inhibition, most hits filed as inhibitors; hit rate 0.039% among 390,000; further: potency means the concentration at half of the fitted maximal effect; on the % scale 0 is the no-effect control and ±100 the full control effect; nearly all actives have a fitted effect of over 75% in size
Target sequence (P49798 whole entry, looked up): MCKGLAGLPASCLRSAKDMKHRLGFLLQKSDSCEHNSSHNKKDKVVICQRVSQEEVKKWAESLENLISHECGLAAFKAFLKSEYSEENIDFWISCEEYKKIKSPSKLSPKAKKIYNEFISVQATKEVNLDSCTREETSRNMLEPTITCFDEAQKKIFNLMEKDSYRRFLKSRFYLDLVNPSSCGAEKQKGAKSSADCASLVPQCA
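MLSMR compounds (23 nl, pin-transferred) preincubated 10 min at room temperature with a 500nM (2x) first reagent, then RGS4 at 900nM (2x) plus Transcreener GDP mix added; fluorescence polarization (620/688 nm) read before and after 90 min at 30 °C.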
D3 antag: antagonists of human D3 dopamine receptor; P35462; D3R cells, DiscoveRx beta-arrestin luminescence, antagonist mode; stronger effect = lower value; max response, negative = inhibition, %; hit rate 2.5% among 360,000; AID 652054; in the data active means max response below about -50%; inconclusive means no clear call, values can overlap the other calls; further: on the % scale 0 is the no-effect control and ±100 the full control effect
Target sequence (P35462 whole entry, looked up): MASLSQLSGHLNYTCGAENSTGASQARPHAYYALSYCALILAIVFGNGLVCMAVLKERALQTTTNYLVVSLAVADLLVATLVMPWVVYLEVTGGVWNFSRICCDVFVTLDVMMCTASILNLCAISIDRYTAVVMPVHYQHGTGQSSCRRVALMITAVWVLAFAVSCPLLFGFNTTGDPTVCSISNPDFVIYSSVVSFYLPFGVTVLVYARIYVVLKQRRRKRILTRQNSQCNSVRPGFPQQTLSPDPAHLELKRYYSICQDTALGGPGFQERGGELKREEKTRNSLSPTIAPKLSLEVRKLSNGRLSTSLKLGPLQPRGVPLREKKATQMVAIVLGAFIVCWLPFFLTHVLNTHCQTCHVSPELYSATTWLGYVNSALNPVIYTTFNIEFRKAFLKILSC
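Cells plated overnight at 1500 cells/well, then exposed to library compounds with dopamine controls for 90 minutes at 37 degrees C. DiscoveRx reagent added for 30–60 minutes at room temperature; luminescence read, quantitative HTS format.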
PTHR1 agonist: PTHR1 (human) receptor agonism; HEK293 GP2 PTHR1 cells, GloSensor cAMP luminescence, 1 h; Potency, µM (titrated, usually from 115 µM), inactives show at the highest dose activation, usual class: activators; hit rate 0.075% among 410,000; AID 743266; further: potency means the concentration at half of the fitted maximal effect; nearly all actives have a fitted effect of over 55% in size
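HEK-293-derived GP2 cells expressing PTHR1 and a GloSensor cAMP reporter, 3,000/well, plated overnight, given luciferin plus IBMX (each 0.5 mM as added) for 1 h at 37 °C, then compound for 1 h at 37 °C. Luminescence was read after 15 min at room temperature.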
D3 ag: D3 dopamine receptor (human) agonism. P35462. D3R DiscoveRx beta-arrestin cells, luminescence, 90 min. max activation, %. hit rate 0.58% among 410,000. AID 652048; in the data active means max activation above about 30%; further: 0% is about no effect
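Agonist-mode cell screen: cells plated at 1500/well and incubated overnight at 37 °C, then exposed to library compounds for 90 min at 37 °C. Detection reagent was added for 30–60 min at room temperature, and luminescence was read.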
B2AR arrestin: recruits beta-arrestin to the human beta2-adrenergic receptor. hit rate 0.02% among 330,000. beta-arrestin recruitment to beta2AR, cell-based reporter. Potency, µM (series often up to 46.1 µM), for inactives: at the top dose activation, most hits filed as activators;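 further: potency means the concentration at half of the fitted maximal effect; 0% = DMSO controls and full agonism = EC100 isoproterenol or metaproterenol; nearly all actives have a fitted effect of over 65% in size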
BRCA1 expr act: BRCA1 expression activation; MCF7-BRCA1-FFLuc reporter, luminescence, 48 h; response scale: scaled: vehicle 0%, 10 µM genistein 100%; Potency, µM (highest dose often 46.1 µM), without a hit: at the highest dose activation, actives largely listed as activators; hit rate 1.1% among 380,000; further: potency means the concentration at half of the fitted maximal effect; nearly all actives have a fitted effect of over 80% in size
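Activators of BRCA1 expression were detected as increased firefly luciferase luminescence in engineered MCF7 cells after 48 h compound incubation. Signals were scaled to genistein 10 microM as full activation.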
Active calls of the source: *; [ ] = dose if it differs, or a comment. Unless noted, the call rests on the fitted dose curve; in most records, active means well fitted curve in the direction sought with a large enough effect; inconclusive means small, poorly fitted or top-dose-only effect, or another doubt; inactive means no such curve, though single readings can be large; an effect the other way counts as inactive or inconclusive.

`Cc1ccc2[nH]c(=O)c3cc(C(=O)N4CCN(c5ccccc5F)CC4)sc3c2c1` gave RGS4 inh 8.5%, PTHR1 agonist inactive, D3 ag 6.3 and BRCA1 expr act 1.3%.
`COCCN(CCOC)S(=O)(=O)c1ccc(C(=O)Nc2nnc(C3CC3)o2)cc1` gave RGS4 inh -40.9%, D3 antag -52.9*, PTHR1 agonist inactive, D3 ag -14.2, B2AR arrestin -0.9% and BRCA1 expr act -18.2%.
Screening Cc1ccc2oc(=O)c3cc(C(=O)Nc4ccc(F)cc4F)sc3c2c1 returned RGS4 inh 16.5%, PTHR1 agonist 5.2%, D3 ag 5.0 and BRCA1 expr act 2.1%.
`COc1ccc(-c2oc3ncnc(NCCCN4CCOCC4)c3c2-c2ccc(OC)cc2)cc1` gave RGS4 inh -6.2%, D3 antag -94.2*, PTHR1 agonist inactive, D3 ag -5.5, B2AR arrestin -0.2% and BRCA1 expr act -55.4%.
COc1ccc(-c2nnc(CSc3nc4ccccc4c(=O)n3CC(C)C)o2)cc1OC was read as RGS4 inh -5.3%, D3 antag -13.6, PTHR1 agonist inactive, D3 ag 32.9*, B2AR arrestin -1.0% and BRCA1 expr act -17.7%.
For Cc1cc(Br)cn2c(Cc3ccccc3)c(-c3ccco3)nc12 the results were D3 antag 24.0, PTHR1 agonist -4.0%, D3 ag 4.7 and BRCA1 expr act -5.2%.
`CN1CCN(CCCN2c3ccccc3Sc3ccccc32)CC1` gave D3 ag -26.0.
Screening CSc1ccccc1OCc1cc(C(=O)N2CCSCC2)no1 returned RGS4 inh 1.8%, D3 antag -21.2, PTHR1 agonist -35.0%, D3 ag -9.9, B2AR arrestin -0.7% and BRCA1 expr act 4.47µM*.
For COCCn1c(C)cc(C(=O)COC(=O)Cc2n[nH]c(=O)c3ccccc23)c1C the results were RGS4 inh 11.5%, D3 antag 8.7, PTHR1 agonist 15.3%, D3 ag 1.9, B2AR arrestin -1.2% and BRCA1 expr act 8.91µM*.
`COc1ccc(C(=O)/C=C/C(=O)N(CC(=O)NC2CCCCC2)Cc2ccccc2)c(O)c1` gave RGS4 inh inconclusive, D3 antag -115.2*, PTHR1 agonist -16.9%, D3 ag -31.0, B2AR arrestin 0.4% and BRCA1 expr act -99.9%.
Screening CCC1CCc2nc3sc(C(=O)Nc4ccc(F)cc4F)c(N)c3cc2C1 (stereo not drawn) returned RGS4 inh -10.4%, PTHR1 agonist inactive, D3 ag -6.3 and BRCA1 expr act 0.0%.
`O=C(NCCSCc1ccco1)Nc1cccc(Cl)c1` gave RGS4 inh -23.8%, D3 antag -20.2, PTHR1 agonist inactive, D3 ag -15.9, B2AR arrestin 0.0% and BRCA1 expr act inconclusive.
Screening Cc1ccc(OCC(=O)N(Cc2ccco2)Cc2ccc(C)o2)cc1 returned RGS4 inh 4.5%, PTHR1 agonist -4.6% and D3 ag 2.8.
For COc1ccc(-c2nnc(NC(=O)c3ccc(S(=O)(=O)N4COCC4(C)C)cc3)o2)cc1 the results were RGS4 inh -6.6%[11.4 µM], D3 antag -64.6*, PTHR1 agonist inactive, D3 ag 4.0, B2AR arrestin -0.2% and BRCA1 expr act -57.2%.
For O=C(Nc1ccn(Cc2ccccc2)n1)c1ccc2c(c1)OCO2 the results were RGS4 inh -2.1%, D3 antag -11.4, PTHR1 agonist -24.5%, D3 ag 10.2, B2AR arrestin -0.5% and BRCA1 expr act inconclusive.
CN1C(C(=O)c2ccccc2)=C(N)c2ccccc2S1(=O)=O was read as RGS4 inh 6.3%, D3 antag -1.1, PTHR1 agonist -3.8%, D3 ag 3.3, B2AR arrestin 0.1% and BRCA1 expr act -4.4%.
O=C(CSc1cccc[n+]1[O-])Nc1cc2c(cc1Cl)C(=O)c1ccccc1C2=O was read as RGS4 inh -43.6%, D3 antag -9.4, PTHR1 agonist inactive, D3 ag -7.2, B2AR arrestin 8.4% and BRCA1 expr act 10µM*.
Screening CN(C)C1(CNC(=O)c2cccc(S(=O)(=O)Nc3ccc(Br)cc3)c2)CCCCC1 returned RGS4 inh -32.1%, D3 antag 2.5, PTHR1 agonist inactive, D3 ag -8.8, B2AR arrestin 4.4% and BRCA1 expr act -18.5%.
`N[C@](CC1c2ccccc2Oc2ccccc21)(C(=O)O)[C@@H]1C[C@@H]1C(=O)O` gave RGS4 inh 280.5%[56.9 µM].
For COc1ccccc1N1CCN(Cc2c[nH]c3ccccc23)CC1 the results were RGS4 inh -11.7%, D3 antag -79.7*, PTHR1 agonist inactive, D3 ag -24.1, B2AR arrestin 0.0% and BRCA1 expr act -15.0%.
For CCCOc1ccc(NC(=O)CC2C(=O)N(c3ccc(F)cc3)C(=O)N2CC(C)C)cc1 (stereo not drawn) the results were RGS4 inh 10.4%, PTHR1 agonist inactive and D3 ag 61.7*.
COc1ccc(-c2csc(C(O)c3ccccc3)n2)cn1 (stereo not drawn) was read as D3 antag -15.9, PTHR1 agonist -12.9%, D3 ag -0.9 and BRCA1 expr act 11.2µM*.
`Cc1n[nH]c(C)c1Sc1ccccc1[N+](=O)[O-]` gave RGS4 inh -12.2%, D3 antag 12.9, PTHR1 agonist -7.4%, D3 ag 1.6, B2AR arrestin -0.1% and BRCA1 expr act -1.0%.
Screening CCCN(CCC)CCNC(=O)CCC(=O)Nc1ccc2nc(N3CCOCC3)cc(C)c2c1 returned RGS4 inh -5.1%, D3 antag -65.8*, PTHR1 agonist inactive, D3 ag -42.7, B2AR arrestin 0.0% and BRCA1 expr act inconclusive.
`Cc1ccc(NC(=O)C(=O)NCc2ccco2)cc1` gave RGS4 inh 20.7%, PTHR1 agonist -46.7% and D3 ag -2.0.
O=C(N/N=C/c1ccc(O)cc1O)c1ccncc1 was read as RGS4 inh 1.0%, D3 antag 29.3, PTHR1 agonist inactive, D3 ag 41.6*, B2AR arrestin -0.1% and BRCA1 expr act -41.1%.
